Measurements reported in PubChem BioAssay (NCATS).
Where “and” joins values, the source holds several entries; their conditions need not be identical. Equal entries are not always repeated. Inconclusive results are not listed. Calls of active or inactive are those of the source. Unless noted, calls come from the whole dose curve; as a rule, active = well fitted curve in either direction with a large enough effect (not every such curve was filed as active); inconclusive = small, poorly fitted or top-dose-only effect, or another doubt; inactive = flat fitted curve, though single readings scatter.

Assays:
[1] = Cell Viability - BJ (AID 421; calls by dose curve;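 note: potency is the fitted concentration of half-maximal effect; cells exposed to compound for 40 hours at 37 °C before readout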); conditions: BJ fibroblast viability, qHTS
In short: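 Cytotoxicity in human BJ foreskin fibroblasts is scored as loss of cellular ATP after a 40-hour exposure, measured by luciferase luminescence. Controls are DMSO and 100 uM tamoxifen.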

[2] = Cell Viability - Jurkat (AID 426;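 active = dose-dependent loss of cell ATP signal giving a full or clear fitted curve, ranked by lower potency value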; note: potency is the fitted concentration of half-maximal effect); conditions: qHTS
In short: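 Jurkat (clone E6-1, human T-cell leukemia) cells, 5000/well in complete medium, were exposed to compound for 40 hr at 37 °C. Viability was read as intracellular ATP by CellTiter-Glo luminescence; AC50 came from Hill fits of concentration-response data.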

[3] = Cell Viability - Hek293 (AID 427;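 active = compounds whose dose-response curve shows a full or clear partial loss of cell viability, called from curve shape rather than a numeric limit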;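 note: potency is the fitted concentration of half-maximal effect; cells exposed to compound for 40 hours at 37 °C before reading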); conditions: qHTS
In short: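 qHTS, human embryonic kidney (adenovirus-transformed) cells; 40 hr cpd, 37 °C; CellTiter-Glo ATP luminescence. Norm: DMSO = 0, 100 uM tamoxifen = 100% inhibition. Hill-fit AC50.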

[4] = Cell Viability - HepG2 (AID 433; calls by dose curve;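 note: potency is the fitted concentration of half-maximal effect; potency for ATP loss meaning cytotoxicity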); conditions: qHTS
In short: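 HepG2 hepatocellular carcinoma cells (1500/well) were treated with compounds for 40 h at 37 °C in complete medium; intracellular ATP was read by CellTiter-Glo luminescence. Data were normalized to DMSO and 100 uM tamoxifen, and AC50 came from Hill fits.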

[5] = Cell Viability - MRC5 (AID 434; calls by dose curve;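 note: potency is the fitted concentration of half-maximal effect; potency reflects cytotoxicity seen as loss of intracellular ATP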); conditions: MRC5 lung fibroblast viability, qHTS
In short: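 MRC5 normal human lung fibroblasts, 1500 cells/well, exposed to compound for 40 hr at 37 C. Cellular ATP was read by CellTiter-Glo luminescence; data normalized to DMSO and 100 uM tamoxifen, with AC50 from Hill fits.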

[6] = Cell Viability - SK-N-SH (AID 435; calls by dose curve;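 note: potency is the fitted concentration of half-maximal effect; compound exposure lasted 40 h at 37 °C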); conditions: SK-N-SH neuroblastoma cell viability qHTS
In short: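 SK-N-SH human neuroblastoma cells (1500/well) were exposed to compounds in complete medium for 40 h at 37 °C, and intracellular ATP was then measured by CellTiter-Glo luminescence. AC50 was taken from Hill fits, normalized to DMSO and 100 uM tamoxifen.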

[7] = NFAT Signaling Pathway (AID 444); conditions: Jurkat NFAT-bla M1, carbachol, beta-lactamase ratio, 5 h;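 note: carbachol stimulus at about its EC50 of 1 µM final; % is set by controls: 0 for no effect and ±100 for the full control effect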
In short: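 Jurkat cells with NFAT-driven β-lactamase reporter and co-expressed M1 receptor, stimulated with carbachol (final 1 uM, ~EC50), compound titration, 5 h at 37 °C. CCF4 loaded 1 h at RT; 460/530 nm ratio gave %activity and AC50.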

[8] = Stat Signaling Pathway (AID 446);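 note: ME-180 cervical cancer cells given 40 pM IL-6 alongside compound; SIE-controlled beta-lactamase reporter measured as 460/530 nm FRET emission ratio; % is set by controls: 0 for no effect and ±100 for the full control effect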
In short: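 Screening format detects activators and inhibitors alike: ME-180 SIE-bla cells stimulated at 40 pM IL-6 for 5 hrs with compound, then dual-emission beta-lactamase read at 405 nm excitation.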

[9] = target: Glucocorticoid receptor (Homo sapiens) (UniProt P04150); assay: GR-GFP Redistribution (AID 450;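 active = compounds whose dose series gives a full or clear partial fitted curve of increased nuclear translocation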; note: potency is the fitted concentration of half-maximal effect); conditions: U2OS GR-GFP nuclear translocation, laser cytometry, 2 h
Glucocorticoid receptor (Homo sapiens), sequence (P04150 whole entry, looked up, the tested form may be a part): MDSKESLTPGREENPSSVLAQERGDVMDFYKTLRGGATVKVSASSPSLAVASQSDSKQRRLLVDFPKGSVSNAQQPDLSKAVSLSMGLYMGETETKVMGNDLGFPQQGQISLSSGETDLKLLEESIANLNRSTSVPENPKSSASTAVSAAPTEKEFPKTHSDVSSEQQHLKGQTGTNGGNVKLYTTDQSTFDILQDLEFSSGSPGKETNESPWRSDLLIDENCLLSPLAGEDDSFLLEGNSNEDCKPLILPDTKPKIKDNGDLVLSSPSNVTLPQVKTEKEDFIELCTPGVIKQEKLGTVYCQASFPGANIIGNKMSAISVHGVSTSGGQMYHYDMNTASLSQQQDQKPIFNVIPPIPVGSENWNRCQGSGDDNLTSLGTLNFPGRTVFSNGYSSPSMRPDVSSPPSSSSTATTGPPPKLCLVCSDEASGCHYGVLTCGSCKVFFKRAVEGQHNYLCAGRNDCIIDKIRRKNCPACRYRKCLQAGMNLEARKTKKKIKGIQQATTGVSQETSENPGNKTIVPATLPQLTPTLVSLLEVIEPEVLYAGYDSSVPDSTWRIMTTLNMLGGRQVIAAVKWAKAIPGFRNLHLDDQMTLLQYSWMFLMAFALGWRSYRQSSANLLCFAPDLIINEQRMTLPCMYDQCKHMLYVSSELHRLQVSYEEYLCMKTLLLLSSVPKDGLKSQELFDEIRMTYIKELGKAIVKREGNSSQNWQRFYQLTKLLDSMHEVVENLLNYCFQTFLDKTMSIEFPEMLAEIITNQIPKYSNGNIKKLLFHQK

[10] = target: Mitogen-activated protein kinase 10 (Mus musculus) (UniProt Q61831); assay: JNK3 AlphaScreen Assay (AID 530);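 note: kinase came from lysate of stimulated human HepG2 cells; signal reports phosphorylation of biotinylated GST-cJun 1-79 at Ser73 with 10 µM ATP; % is set by controls: 0 for no effect and ±100 for the full control effect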
In short: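 qHTS format: compounds tested as titrations against IL-1beta/TNF-alpha-activated HepG2 lysate JNK3 with biotin-GST-cJun substrate and 10 uM ATP at room temperature. Loss of anti-phospho-cJun AlphaScreen signal indicates inhibition.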

[11] = Cell Viability - N2a (AID 540; active = well fitted curve in the direction sought with a large enough effect; an effect the other way counts as inactive or inconclusive;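 note: plate controls were DMSO alone for no effect and tamoxifen control for full effect; nearly all actives have a fitted effect of over 45% in size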); conditions: N2a mouse neuroblastoma cell viability; activity change, negative = cytotoxicity: at 92.2 µM (top of the series)
In short: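 Mouse neuroblastoma N2a cells (1500/well) were preincubated 5 hr at 37 °C, then exposed to compounds for 40 hr at 37 °C in complete medium. Viability was read as intracellular ATP by CellTiter-Glo luminescence; AC50 from Hill fits.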

[12] = Cell Viability - NIH 3T3 (AID 541; active = well fitted curve in the direction sought with a large enough effect; an effect the other way counts as inactive or inconclusive;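 note: plate controls were DMSO alone for no effect and tamoxifen positive control for full effect; nearly all actives have a fitted effect of over 25% in size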); conditions: NIH 3T3 cell viability, qHTS; activity change, negative = cytotoxicity: at 92.2 µM (top of the series)
In short: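 NIH 3T3 mouse embryo fibroblasts (1000 cells/well) were plated in complete medium and treated with compound for 40 hr at 37 °C. Viability was read as intracellular ATP by CellTiter-Glo luminescence; AC50 values came from Hill-equation fits of concentration-response data.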

[13] = Cell Viability - HUV-EC-C (AID 542; active = well fitted curve in the direction sought with a large enough effect; an effect the other way counts as inactive or inconclusive; note: % is set by controls: 0 for no effect and ±100 for the full control effect; nearly all actives have a fitted effect of over 35% in size)
In short: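 HUV-EC-C normal human vascular endothelial cells, 1000 cells/well, pre-incubated 5 hr at 37 °C, then exposed to compounds for 40 hr at 37 °C in complete medium. Viability measured as intracellular ATP by CellTiter-Glo luminescence; AC50 from Hill fits.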

[14] = Cell Viability - H-4-II-E (AID 543; active = well fitted curve in the direction sought with a large enough effect; an effect the other way counts as inactive or inconclusive; note: % is set by controls: 0 for no effect and ±100 for the full control effect; nearly all actives have a fitted effect of over 35% in size)
In short: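 Rat hepatoma H-4-II-E cells (1500/well) were plated, incubated 5 hr at 37 °C, then exposed to compounds for 40 hr at 37 °C. Cellular ATP was read by CellTiter-Glo luminescence; AC50 came from Hill-equation fits of concentration-response data.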

[15] = Cell Viability - SH-SY5Y (AID 544; active = well fitted curve in the direction sought with a large enough effect; an effect the other way counts as inactive or inconclusive;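 note: 0% = DMSO alone and -100% = 100 µM tamoxifen; nearly all actives have a fitted effect of over 55% in size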); conditions: SH-SY5Y neuroblastoma cell viability; viability change, negative = cytotoxic: at 92.2 µM (top of the series)
In short: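 Human neuroblastoma SH-SY5Y cells (1500/well) in complete medium were exposed to compounds for 40 hr at 37 °C; intracellular ATP was then quantified by CellTiter-Glo luminescence after 20 min at room temperature. AC50 came from Hill-equation concentration-response fits.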

[16] = Cell Viability - Renal Proximal Tubule (AID 545; active = well fitted curve in the direction sought with a large enough effect; an effect the other way counts as inactive or inconclusive;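 note: 0% = DMSO only and -100% = 100 µM tamoxifen; nearly all actives have a fitted effect of over 40% in size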)
In short: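 Primary rat renal proximal tubule cells (1000/well) were treated with compounds for 40 hr at 37 °C in complete medium. Intracellular ATP was measured by CellTiter-Glo luminescence, and AC50 values came from Hill-equation fits of concentration-response data.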

[17] = target: Glucocorticoid receptor (Homo sapiens) (UniProt P04150); assay: GR-EFC Redistribution (AID 451; calls by dose curve; note: potency is the fitted concentration of half-maximal effect); conditions: CHO-K1 GR-EFC translocation, beta-gal luminescence, 2 h
In short: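 CHO-K1 cells expressing nuclear EA and GR-ED fragments of b-gal; compounds titrated up to 46 uM final, 2 h at 37 C. GR nuclear translocation read as complemented b-gal luminescence after 1 h RT detection.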

[18] = target: Cytochrome P450 1A2 (Homo sapiens) (UniProt P05177); assay: p450-cyp1a2 (AID 410; calls by dose curve; note: potency is the fitted concentration of half-maximal effect;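 for activity change, negative = inhibition: -100% = full effect of reference inhibitor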)
Cytochrome P450 1A2 (Homo sapiens), sequence (P05177 whole entry, looked up): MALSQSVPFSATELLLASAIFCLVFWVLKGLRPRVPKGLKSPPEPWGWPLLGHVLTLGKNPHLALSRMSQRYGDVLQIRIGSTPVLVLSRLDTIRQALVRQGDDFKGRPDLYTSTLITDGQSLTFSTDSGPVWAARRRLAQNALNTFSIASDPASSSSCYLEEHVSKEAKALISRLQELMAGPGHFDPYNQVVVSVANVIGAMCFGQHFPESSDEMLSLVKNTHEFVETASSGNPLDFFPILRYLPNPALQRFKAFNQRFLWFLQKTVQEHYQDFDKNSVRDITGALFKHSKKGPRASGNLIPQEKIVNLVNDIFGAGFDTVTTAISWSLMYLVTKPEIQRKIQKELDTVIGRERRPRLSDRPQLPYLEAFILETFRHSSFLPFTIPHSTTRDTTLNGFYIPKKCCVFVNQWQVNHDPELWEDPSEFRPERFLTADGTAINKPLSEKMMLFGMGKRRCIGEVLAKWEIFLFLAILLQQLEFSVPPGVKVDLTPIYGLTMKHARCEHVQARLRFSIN
In short: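 Human CYP1A2 (20nM) demethylated Luciferin-ME at its Km (100uM) in 100mM KPO4. After 10 min compound preincubation, NADPH regeneration ran the reaction 60 min at room temperature. Luciferin was read by luminescence, normalized to 57 uM furafylline.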

Cc1cn([C@H]2C[C@H](N=[N+]=[N-])[C@@H](CO)O2)c(=O)[nH]c1=O
inactive: Potency [1] > 92 µM | Potency [2] > 92 µM | Potency [3] > 92 µM | Potency [4] > 92 µM | Potency [5] > 92 µM | Potency [6] > 92 µM | activity change, negative = inhibition ([7]; at 17.2 µM (top of the series)) 15.9% | outcome [8] | Potency [9] > 20.6 µM | outcome [10] | activity change, negative = cytotoxicity [11] -7.33% | Potency [12] | outcome [13] | Potency [14] | Potency [15] | Potency [16]

CC(C)NCC(O)c1ccc(O)c(O)c1 (configuration not stated)
inactive: Potency [1] > 92 µM | Potency [3] > 92 µM | Potency [4] > 92 µM | Potency [5] > 92 µM | Potency [6] > 92 µM | outcome [10] | activity change, negative = cytotoxicity [11] 0.719% | Potency [12] | outcome [13] | Potency [14] | Potency [15] | Potency [16]

Nc1ccn([C@H]2CC[C@@H](CO)O2)c(=O)n1
inactive: Potency [1] > 92 µM | Potency [2] > 92 µM | Potency [3] > 92 µM | Potency [4] > 92 µM | Potency [5] > 92 µM | Potency [6] > 92 µM | outcome [10] | activity change, negative = cytotoxicity [11] -5.12% | Potency [12] | outcome [13] | Potency [14] | Potency [15] | Potency [16]

NCCS(=O)(=O)O
inactive: Potency [1] > 92 µM | Potency [2] > 92 µM | Potency [3] > 92 µM | Potency [4] > 92 µM | Potency [5] > 92 µM | Potency [6] > 92 µM | activity change, negative = inhibition ([7]; at 38 µM (top of the series)) 3.83% | outcome [8] | Potency [9] > 46 µM | Potency [17] > 46 µM | outcome [10] | activity change, negative = cytotoxicity [11] -1.66% | Potency [12] | outcome [13] | Potency [14] | Potency [15] | Potency [16]

Cc1ccc(-c2cc(C(F)(F)F)nn2-c2ccc(S(N)(=O)=O)cc2)cc1
inactive: Potency [1] > 92 µM | Potency [2] > 92 µM | Potency [3] > 92 µM | Potency [4] > 92 µM | Potency [5] > 92 µM | Potency [6] > 92 µM | outcome [10] | activity change, negative = cytotoxicity [11] -43.6% | outcome [13]
active: activity change, negative = cytotoxicity [12] -132%

CN(C)C(=N)N=C(N)N
inactive: activity change, negative = inhibition ([7]; at 17.2 µM (top of the series)) -11.6% | outcome [8] | Potency [9] > 20.6 µM | Potency [17] > 20.6 µM | outcome [10]

CN1CCC(=C2c3ccccc3C=Cc3ccccc32)CC1
inactive: Potency [18] | outcome [8] | Potency [9] > 46 µM and > 20.6 µM | Potency [17] > 46 µM and > 20.6 µM | outcome [10]
active: activity change, negative = inhibition ([7]; at 17.2 µM (top of the series)) -67.8%

CS(=O)(=O)Nc1ccc([N+](=O)[O-])cc1Oc1ccccc1
inactive: activity change, negative = inhibition ([7]; at 17.2 µM (top of the series)) -5.4% and -1.94% | outcome [8] | outcome [10]
active: Potency [18] 15.8 µM and 12.6 µM

Clc1ccccc1C(c1ccccc1)(c1ccccc1)n1ccnc1
inactive: outcome [8] | Potency [9] > 46 µM and > 20.6 µM | Potency [17] > 46 µM and > 20.6 µM | outcome [10]

CCc1cccc2c3c([nH]c12)C(CC)(CC(=O)O)OCC3 (configuration not stated)
inactive: activity change, negative = inhibition ([7]; at 17.2 µM (top of the series)) 12.2% | outcome [8]

COc1cc2nc(N3CCN(C(=O)c4ccco4)CC3)nc(N)c2cc1OC
inactive: Potency [18] | outcome [8] | outcome [10]

NC(CO)C(=O)NNCc1ccc(O)c(O)c1O (configuration not stated)
inactive: activity change, negative = inhibition ([7]; at 17.2 µM (top of the series)) 13.6% | outcome [8]

CCOC(=O)C(C)(C)Oc1ccc(Cl)cc1
inactive: activity change, negative = inhibition ([7]; at 38 µM (top of the series)) -4.66% | outcome [8] | Potency [9] > 46 µM | Potency [17] > 46 µM | outcome [10]

Cc1cn([C@H]2C=C[C@@H](CO)O2)c(=O)[nH]c1=O
inactive: Potency [1] > 92 µM | Potency [2] > 92 µM | Potency [3] > 92 µM | Potency [4] > 92 µM | Potency [5] > 92 µM | Potency [6] > 92 µM | activity change, negative = inhibition ([7]; at 17.2 µM (top of the series)) 6.73% | outcome [8] | outcome [10] | activity change, negative = cytotoxicity [11] 11.8% and 9.96% | Potency [12] | outcome [13] | Potency [14] | Potency [15] | Potency [16]

Cn1cnc2c1c(=O)[nH]c(=O)n2C
inactive: activity change, negative = inhibition ([7]; at 17.2 µM (top of the series)) -1.3% and 20% | activity change, negative = inhibition ([7]; at 38 µM (top of the series)) 4.74% | outcome [8] | Potency [9] > 46 µM and > 20.6 µM | Potency [17] > 46 µM and > 20.6 µM | outcome [10]

Clc1ccc2c(c1)C(N1CCNCC1)=Nc1ccccc1O2
active: Potency [18] 12.6 µM and 3.98 µM
inactive: outcome [8] | Potency [9] > 46 µM and > 20.6 µM | Potency [17] > 46 µM and > 20.6 µM | outcome [10]

O=C(c1ccc(OCCN2CCCCC2)cc1)c1c(-c2ccc(O)cc2)sc2cc(O)ccc12
inactive: outcome [8] | Potency [9] > 46 µM and > 20.6 µM | Potency [17] > 46 µM and > 20.6 µM

O=C(C1CCCCC1)N1CC(=O)N2CCc3ccccc3C2C1 (configuration not stated)
inactive: activity change, negative = inhibition ([7]; at 17.2 µM (top of the series)) -4.85% and -1.54% | outcome [8] | Potency [9] > 20.6 µM

OCCN(CCO)c1nc(N2CCCCC2)c2nc(N(CCO)CCO)nc(N3CCCCC3)c2n1
inactive: activity change, negative = inhibition ([7]; at 17.2 µM (top of the series)) 7.02% and -24.7% | activity change, negative = inhibition ([7]; at 38 µM (top of the series)) -0.6% | outcome [8] | outcome [10]

CN(Cc1cnc2nc(N)nc(N)c2n1)c1ccc(C(=O)N[C@@H](CCC(=O)O)C(=O)O)cc1
inactive: Potency [18] | outcome [10]
